Compounds with a hit are over-represented: about 1.8% of the library has one in this group of screens.
S1P2 ag – S1P2 (human) receptor agonism; O95136; S1P2-expressing cell line, agonist reporter read-out; activation, % at 4.5 µM; actives 0.46% (n = 97,000); AID 729; in the data active means activation above about 16%;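 further: 0% = vehicle low control and 100% = maximal reference agonist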
Target sequence (O95136 whole entry, looked up): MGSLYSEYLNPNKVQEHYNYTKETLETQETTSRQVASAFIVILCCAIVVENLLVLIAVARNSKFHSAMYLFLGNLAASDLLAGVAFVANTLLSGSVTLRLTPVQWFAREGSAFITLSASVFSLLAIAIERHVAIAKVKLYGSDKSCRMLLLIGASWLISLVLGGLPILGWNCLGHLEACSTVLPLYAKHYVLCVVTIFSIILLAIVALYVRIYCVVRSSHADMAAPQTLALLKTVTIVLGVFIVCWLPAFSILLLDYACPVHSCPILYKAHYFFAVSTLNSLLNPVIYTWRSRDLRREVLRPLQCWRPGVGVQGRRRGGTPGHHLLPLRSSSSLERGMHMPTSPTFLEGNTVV
MRP-1 activ – MRP-1 activation; H69AR cells + doxorubicin, viability rescue, CellTiter-Glo; viability increase, % at 10 µM; actives 0.61% (n = 140,000); AID 799;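 active means viability gain under doxorubicin at or above a set limit, the compound median plus 3 SD, cut at about 4.7% in these data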;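 further: MRP-1 overexpressing cells given doxorubicin 25 µM after compound pretreatment; 18-22 h compound pretreatment then 72 h with doxorubicin before readout; 0% = doxorubicin-only wells and 100% = vehicle-treated cells without doxorubicin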
MRP resist rev – compounds reversing MRP-mediated drug resistance | differential viability (reversal), % at 10 µM | actives 0.04% (n = 85,000) | H69AR cells + 2 uM doxorubicin, CellTiter-Glo, 72 h;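 active means viability drop by adding the cancer drug above about 55%, with treated viability meeting a 40% cutoff, limit read from the data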;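 further: viability without doxorubicin minus viability with 2 µM doxorubicin for each compound; larger differential means the compound sensitizes cells more to doxorubicin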
GALR2 ag – agonists of human galanin receptor 2 (GALR2); AID 803; O43603; GALR2-expressing cells, agonist activation read-out; activation, % (no concentration beside the values); actives 0.48% (n = 140,000); in the data active means activation above about 5%, passing the limit was not always enough;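 further: 0% = vehicle buffer wells and 100% = reference agonist at full effect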
Target sequence (O43603 whole entry, looked up): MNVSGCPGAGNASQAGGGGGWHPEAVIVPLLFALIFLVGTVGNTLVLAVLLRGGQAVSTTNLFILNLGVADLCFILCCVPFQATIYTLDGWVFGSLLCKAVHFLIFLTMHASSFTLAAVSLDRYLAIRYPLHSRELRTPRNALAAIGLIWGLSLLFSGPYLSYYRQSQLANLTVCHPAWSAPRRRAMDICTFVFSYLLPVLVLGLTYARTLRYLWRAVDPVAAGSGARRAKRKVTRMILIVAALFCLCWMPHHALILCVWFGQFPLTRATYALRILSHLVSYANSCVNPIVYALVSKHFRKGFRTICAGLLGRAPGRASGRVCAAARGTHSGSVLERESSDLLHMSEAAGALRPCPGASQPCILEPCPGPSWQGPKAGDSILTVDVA
GALR2 antag – blocks the human galanin receptor 2. O43603. GALR2-expressing cells, antagonist mode. inhibition, % at 4 µM. actives 0.39% (n = 140,000). AID 828; in the data active means inhibition above about 27%;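 further: cells stimulated with galanin 1-16 at roughly its EC80; 0% = agonist challenge control and 100% = basal control without agonist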
S1P2 blocker – blocks the human S1P2 receptor. O95136. cell-based S1P2 antagonist assay, inhibition at 5 uM. inhibition, % at 5 µM. actives 0.21% (n = 97,000). AID 736; in the data active means inhibition above about 45%;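 further: CRE beta-lactamase reporter cells expressing human S1P2 stimulated with S1P; 0% = agonist at EC80 alone and 100% = agonist plus reference antagonist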
GALR2 agon conf – confirmation of human galanin receptor 2 (GALR2) agonists. actives 10% (n = 460). shares compounds with GALR2 ag. activation, % at 5.6 µM. GALR2-expressing cells, agonist activation; in the data active means activation above about 8.4%;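 further: 0% = buffer-only vehicle wells and 100% = full reference agonist response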
BLA act counter – beta-lactamase activation, GALR2 counterscreen; shares compounds with GALR2 ag; CHO NFAT-bla reporter, beta-lactamase FRET activation; AID 865; actives 10% (n = 460); activation, % at 5.6 µM;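 active means activation above the screen-wide mean activation plus 3 SD, cut at about 8% in these data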;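 further: 0% = DMSO with PBS wells and 100% = thapsigargin positive control wells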
* hit, by the source's call; / = no result shown.

SMILES	S1P2 ag	MRP-1 activ	MRP resist rev	GALR2 ag	GALR2 antag	S1P2 blocker	GALR2 agon conf	BLA act counter
CC1=CC2=NC(=O)/C(=C\c3cc(C)n(-c4ccc(F)cc4)c3C)C(=N)N2O1	/	-2.2	/	11.7*	-10.8	/	7.8	10.6*
Cc1ccc(NC(=O)CN(C)C(=O)CCOc2cccc(C)c2)cc1	/	0.4	/	-0.3	2.8	/	/	/
O=C(Cn1c2ccccc2c(=O)c2ccccc21)Nc1cccc(F)c1	/	-0.3	/	11.9*	0.0	/	9.1*	13.7*
Cc1cc(C)c2c(N)c(C(=O)NCC3CCCCC3)sc2n1	-3.7	0.2	1.6	27.8*	3.0	-20.8	-0.2	-0.5
COc1cc(/C=C2\SC(=Nc3ccccc3)N(CCc3c[nH]c4ccccc34)C2=O)ccc1OC(C)C(=O)O (stereo not drawn)	/	-2.3	/	1.2	-16.0	/	/	/
COc1ccc(NC(=O)C2=C(C)C(=O)OC23CCC(C)CC3)cc1Cl (stereo not drawn)	-1.5	-3.2	4.8	84.4*	-23.9	-8.3	-0.7	-1.5
CCOC(=O)COn1c(=O)c(C)[n+]([O-])c2ccccc21	-3.6	-2.0	7.7	31.2*	-2.8	-12.4	-0.3	-3.0
N=c1oc2cc(O)ccc2cc1C(=O)Nc1nc2ccccc2s1	/	4.1	/	25.5*	-36.8	/	35.5*	93.8*
Cc1nc(SCc2cccc(F)c2)[nH]c(=O)c1C#N	-7.6	-1.6	-0.9	153.6*	1.5	-12.5	-1.3	-1.6
CCON1C(=O)CN(C(=O)OC)C1c1ccc(Cl)cc1Cl (stereo not drawn)	2.4	-1.0	-0.3	-1.6	-2.5	-4.2	/	/
CCOc1ccc(-c2nnc(NC3=NCCCCC3)o2)cc1	-5.3	2.6	-7.5	16.6*	0.2	-5.7	-1.0	-1.7
CC1(C)CC(=O)c2c(O)cc(OCc3ccc(Br)cc3)cc2O1	-1.0	3.7	-6.2	0.0	-4.8	-19.0	/	/
Cc1cc(=O)[nH]c(N/N=C/c2sccc2C)n1	/	-3.8	/	-1.8	-1.1	/	/	/
O=C(Nc1cccc(S(=O)(=O)N2CCCCCC2)c1)c1ccc2c(c1)OCO2	/	1.8	/	-1.2	4.6	/	/	/
CCCC(=O)Nc1nc(C)c(-c2csc(Nc3cc(OC)ccc3OC)n2)s1	-6.1	-4.5	/	0.4	-19.3	17.1	/	/
COc1ccc(OC)c2sc(NC(=O)c3ccc(Br)s3)nc12	/	-0.8	3.5	13.4*	15.3	/	-1.0	-1.9
CC(C)C(NC(=O)/C=C/c1cccc([N+](=O)[O-])c1)C(C)C	/	-2.3	/	-1.5	4.5	/	/	/
Cc1ccc(C)c(OCCCCn2ccnc2)c1	-2.9	-2.2	8.9	11.2	-7.6	-16.5	0.3	2.4
CC(C)NC(=O)c1ccccc1NC(=O)/C=C/c1cccc([N+](=O)[O-])c1	/	-2.5	/	25.4*	3.3	/	11.0*	21.6*
CC(=O)c1ccc2c3c(cccc13)C(=O)N(c1c(C)nn(C)c1C)C2=O	-3.3	-1.1	-1.2	20.4*	-2.3	-9.3	-0.6	-1.4
CCOC(=O)/C(=C\Nc1ccccc1C(F)(F)F)Sc1ncc(C(F)(F)F)cc1Cl	-3.1	-2.1	4.1	10.4	-8.4	-10.7	-1.1	-3.0
COc1cccc2sc(Nc3nc4ccc(NC(C)=O)cc4s3)nc12	/	0.4	/	10.3*	3.5	/	3.1	7.2
O=C(OCCN1C(=O)c2ccccc2C1=O)c1cc(=O)[nH]c2ccccc12	-2.1	-0.7	11.5	0.5	-12.7	14.4	/	/
CCC(Sc1nc(C)cc(=O)[nH]1)C(=O)Nc1nc(-c2ccccc2)cs1 (stereo not drawn)	-2.7	-0.8	3.3	-1.6	9.6	-7.8	/	/
CCc1ccccc1-n1cnc2cc(C(=O)O)ccc21	-8.6	0.2	-5.0	-0.9	-0.3	28.4	/	/
SMILES	S1P2 ag	MRP-1 activ	MRP resist rev	GALR2 ag	GALR2 antag	S1P2 blocker	GALR2 agon conf	BLA act counter
CCCS(=O)(=O)c1snnc1C	-3.5	-0.9	10.7	14.0*	-15.0	-5.0	-0.6	0.3
Nc1nc(NCc2ccco2)nc(N2CCCCCC2)c1[N+](=O)[O-]	/	0.0	/	2.2	4.5	/	/	/
CC1(C)CC(=O)C2=C(C1)Nc1ncnn1C2c1ccccn1 (stereo not drawn)	-6.8	0.4	9.3	23.1*	11.4	-1.3	-0.9	-2.0
COc1cccc(C2=NOC(C(=O)N3CCc4ccccc4C3)C2)c1 (stereo not drawn)	-5.4	-3.4	-14.7	-0.3	-6.0	-20.9	/	/
CC(/C=N/NC(=O)c1cc(-c2cccs2)[nH]n1)=C\c1ccccc1	/	-0.6	/	1.0	-6.0	/	/	/
O=C(NNc1ccc(C2CCCCC2)cc1)C(O)(c1ccccc1)c1cccs1 (stereo not drawn)	-3.1	-5.2	/	12.8*	8.1	-9.0	-0.6	-2.4
N#Cc1c(-c2ccco2)nc(SCc2ccc(F)cc2)[nH]c1=O	-1.4	2.1	-11.5	-0.6	-6.4	4.6	/	/
Cc1ccc(S(=O)(=O)C2(C(=O)N3CCN(C4CCCCC4)CC3)CC2)cc1	-2.7	-2.2	/	0.2	-0.9	13.3	/	/
Cc1nnc(SCC(=O)Nc2ncc3c(n2)CC(c2ccccc2)CC3=O)s1 (stereo not drawn)	-3.1	-1.5	12.7	0.1	-17.9	5.6	/	/
COc1ccc(C(=O)c2sc3nc(-c4ccc(OC)cc4)ccc3c2N)cc1	/	-2.4	/	-1.4	6.4	/	/	/
O=C(O)C1CCCCC1C(=O)NCCc1ccc(Cl)cc1 (stereo not drawn)	-5.1	1.5	-3.5	1.3	7.7	-20.1	/	/
O=C(CSc1nc2c([nH]c3ccccc32)c(=O)n1-c1cccc(Cl)c1)N1CCOCC1	13.0	-3.8	-8.1	13.4*	3.0	4.8	6.2	1.0
COc1cccc(/C=N/NC(=O)CCc2c(C)n[nH]c2C)c1	-3.7	0.0	17.7	14.1*	3.3	7.8	-0.9	-2.5
O=C(Nc1ccc(O)cc1)/C(=C\c1cccs1)NC(=O)c1ccccc1	/	-0.5	/	8.8*	4.9	/	-0.8	0.9
COC(=O)Cn1c(=NC(=O)c2nc3ccccc3s2)sc2cc(S(C)(=O)=O)ccc21	/	-3.5	/	38.8*	-16.4	/	-0.2	1.7
CCc1ccc(C2=NN(S(C)(=O)=O)C(c3cccs3)C2)cc1 (stereo not drawn)	-1.8	-0.5	-14.2	-0.2	-1.7	-3.2	/	/
O=C(COc1ccc(Cl)cc1)NNC(=O)C(=O)N1CCCCC1	-1.9	3.3	/	29.1*	0.0	-11.4	-0.5	-0.3
Cc1nc2ccccc2n1CCc1nc2c3ccccc3nc(SCC(=O)NCc3ccco3)n2n1	-4.5	-2.7	-39.6	8.7*	-1.2	1.1	-0.6	0.5
O=C(Oc1ccc(F)cc1C(=O)/C=C/c1cccs1)c1cccc([N+](=O)[O-])c1	-4.1	-1.6	1.0	39.4*	11.3	9.9	1.6	3.5
COc1ccc(C(=O)N2CCC(O)(c3ccc(F)cc3)CC2)cc1OC	-4.7	0.1	-14.6	97.7*	-6.5	-29.6	-0.2	-2.7
O=C(CC1C(=O)N(c2ccccc2)C(=S)N1c1ccccc1)c1ccccc1 (stereo not drawn)	/	-1.6	/	0.3	4.2	/	/	/
